In PubChem BioAssay (EPA / NIEHS) one finds outcome and AC50 data, which are given here for 22 compounds.

Calls of active or inactive are those of the source. Rule for the calls: active = hit-call score of the fitted dose curve at least 0.9, where 1 is the maximum; inactive = score below 0.9.

For orientation: AC50 means the concentration at which the activity in the assay is half-maximal.

A short description of the experiment: CEETOX_H295R_CORTISOL: CeeTox H295R High-throughput Steroidogenesis Assay for Cortisol (AID 2283438).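 Note: cortisol secreted into medium quantified by LC-MS/MS.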 Conditions: actives raise or lower the signal. The protocol:
CEETOX_H295R is a cell-based, multiplexed-readout assay that uses H295R, a human adrenal gland cell line, with measurements taken at 48 hours after chemical dosing in a 96-well plate.CEETOX_H295R_CORTISOL is one of 23 assay component(s) measured or calculated from the CEETOX_H295R assay. It is designed to make measurements of hormone induction, a form of inducible reporter, as detected with absorbance signals by HPLC-MS-MS technology.Data from the assay component CEETOX_H295R_CORTISOL was analyzed into 1 assay endpoint. This assay endpoint, CEETOX_H295R_CORTISOL, was analyzed with bidirectional fitting relative to DMSO as the negative control and baseline of activity. Using a type of inducible reporter, gain or loss-of-signal activity using HPLC-MS-MS was used to understand synthesis of Cortisol in H295R cell line at 48hr of chemical exposure. To generalize the intended target to other relatable targets, this assay endpoint is annotated to the steroid hormone intended target family, where the subfamily is glucocorticoids.
Cell culture and media preparation procedures were conducted in accordance with OECD Test No. 456 guidelines, with minor modifications. H295R cells (ATCC CRL-2128) were expanded for 5 passages and frozen in batches in liquid nitrogen. Prior to the steroidogenesis assay, H295R cells were thawed and passed at least 4 times. The maximum passage was 10. Cells were maintained in a 1:1 mixture of DMEM/F12 supplemented with 5ml/L ITS+ Premix (BD Bioscience) and 12.5 ml/L Nu-Serum (BD Bioscience). After seeding cells into 96-well plates at 50-60% confluency, cells were allowed to adhere overnight. Prior to chemical testing, culture medium was replaced with 175 uL medium containing 10 uM forskolin to stimulate steroidogenesis for 48 hours. Following prestimulation, forskolin medium was replaced with medium containing test chemical solubilized in DMSO (ensuring a final concentration of 0.1% DMSO). Test chemicals were incubated for 48 hours, then the medium was removed and split into 2 vials containing approximately 75uL each, and stored at -80 C prior to hormone analysis. For steroid quantification, media samples were shipped to OpAns, LLC (Durham, NC) on dry ice, and samples were thawed to room temperature prior to liquid-liquid extraction. Steroid hormones were extracted from media samples using methyl tertbutyl ether (MTBE). An extra derivatization with dansyl chloride was included for estrogen (estrone and estradiol) detection only. Steroid hormones were separated by HPLC, eluted using a reverse phase C18 gradient with electrospray positive ionization, followed by quantification by tandem mass spectrometry (MS/MS). Data were acquired on a MassHunter Workstation Acquisition version B03.01 (Agilent Technologies, Inc.) and processed using MassHunter Quantitative Analysis for QQQ. Accuracy was determined for each hormone analyte from 3 standards to determine upper and lower limits of quantification (ULOQ and LLOQ, respectively) using a 7-point standard curve. Precision and accuracy of the extraction and quantification methods were calculated as the percent relative standard deviation (%RSD) of the spiked standards and percent spiked standard recovered, respectively. The goal was to achieve 100% accuracy (i.e., recover all spiked-in standard at quantification with minimal loss during run time) and good precision (i.e., have %RSD <15% to ensure reproducibility). Test medium was removed following chemical exposure, and cell viability was evaluated in the same wells by MTT. MTT procedures were as follows: after removal of test medium, 500 uL of 0.5 mg/ml of 3-[4,5-dimethylthiazol-2-y]2,5-diphenyltetrazoliumbromide solution was added to the cells. Following a 4-hour incubation at 37 C and 5% CO2 to allow formazan-crystal formation, the MTT solution was removed and blue formazan salt crystals were solubilized using 500uL anhydrous isopropanol with shaking for 20 minutes. […]
Take `Oc1cc(Cl)ccc1Oc1ccc(Cl)cc1Cl`: the result was inactive.
For the compound `CC(C)(C)C(O)/C(=C\c1ccc(Cl)cc1Cl)n1cncn1` (configuration not stated), the outcome was inactive.
Same read-out and setting: the same measure for `O=C(NC(=O)c1c(F)cccc1F)Nc1ccc(OC(F)(F)C(F)OC(F)(F)F)c(Cl)c1` (configuration not stated): “inactive”.
`COP(=S)(OC)Oc1ccc(SC)c(C)c1`: the compound was classed as inactive.
With `C[C@H]1[C@H](c2ccc(Cl)cc2)SC(=O)N1C(=O)NC1CCCCC1`, the result was inactive.
Turning to `CCCN(CCOc1c(Cl)cc(Cl)cc1Cl)C(=O)n1ccnc1`, the AC50 was 0.355 µM (active).
Regarding `CCC(C)(C)C(=O)OC1=C(c2ccc(Cl)cc2Cl)C(=O)OC12CCCCC2`, the outcome was inactive.
With `CC1(C)C(C=C(Cl)Cl)C1C(=O)OC(C#N)c1ccc(F)c(Oc2ccccc2)c1` (configuration not stated), the result was inactive.
Still for that read-out and setting: then `CCc1ccc(C(=O)NN(C(=O)c2cc(C)cc(C)c2)C(C)(C)C)cc1`, with “inactive”; and `O=[N+]([O-])/N=C1\NCCN1Cc1ccc(Cl)nc1`, with “inactive”.
The same measure, in the same setting: the same measure for `CNC(=O)Oc1ccccc1OC(C)C`: “inactive”; for `Oc1ccc(Cl)cc1Cc1ccccc1`: “inactive”.
For `N#Cc1c(Cl)c(Cl)c(Cl)c(C#N)c1Cl`, the outcome was inactive.
On the same count and under the same terms, then `CNC(=O)/C=C(\C)OP(=O)(OC)OC`, with “inactive”; and `CCN(CC)C(=O)SCc1ccc(Cl)cc1`, with “inactive”; and `O=[N+]([O-])c1c(Cl)c(Cl)c(Cl)c(Cl)c1Cl`, with “inactive”.
`COc1nn(CSP(=S)(OC)OC)c(=O)s1`: the result was inactive.
Turning to `CCC(C)Nc1c([N+](=O)[O-])cc(C(C)(C)C)cc1[N+](=O)[O-]` (configuration not stated), the AC50 was 78.1 µM (active).
As to `C#CCN1C(=O)COc2cc(F)c(N3C(=O)C4=C(CCCC4)C3=O)cc21`, the compound was called inactive.
Same read-out and setting: the same measure for `CC(C)N(C(=O)COc1nnc(C(F)(F)F)s1)c1ccc(F)cc1`: “inactive”; for `O=C(O)COc1ccc(Cl)cc1Cl`: “inactive”; for `CC[C@H](C)[C@H]1O[C@]2(C=C[C@@H]1C)C[C@@H]1C[C@@H](C/C=C(\C)[C@@H](O[C@H]3C[C@H](OC)[C@@H](O[C@H]4C[C@H](OC)[C@@H](O)[C@H](C)O4)[C@H](C)O3)[C@@H](C)/C=C/C=C3\CO[C@@H]4[C@H](O)C(C)=C[C@@H](C(=O)O1)[C@]34O)O2` (tested in a mixture with another compound): “inactive”.
